Screening data from PubChem BioAssay.
Most compounds without a hit are left out; they make up all but 5.2% or so of the library.
Tau fibril FP = inhibitors of human tau fibril formation; P10636; K18 P301L tau heparin fibrillization, Alexa594 FP, 6 h; Potency, µM (series often up to 57.7 µM), usual class: inhibitors; 280,000 compounds, 0.39% hits; AID 1468; note: nearly all actives have a fitted effect of over 55% in size
Target sequence (P10636 561-689 P618L limits assumed): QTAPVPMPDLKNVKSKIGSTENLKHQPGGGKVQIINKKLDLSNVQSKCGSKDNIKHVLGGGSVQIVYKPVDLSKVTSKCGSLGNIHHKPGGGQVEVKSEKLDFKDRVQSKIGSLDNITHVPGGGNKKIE
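Steps: dispense K18 P301L tau (15 uM plus 0.24 uM Alexa 594 tracer, final) in pH 7 sodium acetate; add compound; add heparin (20 uM final); incubate 6 hr, 37 C; add ThT (30 uM final); after 1 hr ambient, read FP.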
Coupling enz = coupling enzyme interference in Giardia aldolase counter-screen. coupling enzyme system counterscreen, AmpLite Red fluorescence. activity change, negative = inhibition, % at 58.2 µM, hits read low. 290,000 compounds, 0.67% hits. AID 2472; in the data active = activity change below about -30%
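Coupling enzymes only (glyceraldehyde-3-phosphate) + compound, at 57.5 uM final, 10 min RT; add substrate/coupling/AmpLite Red mix, 20 min RT; fluorescence ex 525/em 598 nm. Actives flag coupling-system interference.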
Tau fluor cs = counter-screen for tau fibril formation inhibitors | tau K18 P301L Alexa594 fluorescence, heparin fibrillization | Potency, µM (titrated, usually from 57.7 µM) | 280,000 compounds, 0.93% hits | AID 1463; note: nearly all actives have a fitted effect of over 55% in size
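Human K18 P301L tau (15 uM unlabeled plus 0.24 uM Alexa 594-labeled, final) in 100 mM sodium acetate pH 7 was mixed with compound and 20 uM heparin and incubated 6 hr at 37 C.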
Sfp PPTase inh = Sfp phosphopantetheinyl transferase inhibition | AID 1490 | 310,000 compounds, 3.5% hits | Biochemical Sfp PPTase activity, qHTS | Potency, µM, usual class: inhibitors | Q9F4F7;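 note: the enzyme is Sfp with the accession as filed and its product quenches rhodamine fluorescence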
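Sfp 15 nM + cpd, 15 min RT; start w/ rhodamine-CoA 5 uM, BHQ-2-YbbR 12.5 uM (final); 50 mM Hepes pH 7.6, 10 mM MgCl2, 0.01% NP-40, 0.01% BSA; read 525/598 nm at 0 and 30 min.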
Tau ThT inhib = tau fibrillization inhibition (ThT binding) | P10636 | recombinant tau K18 P301L (four-repeat tau fragment), heparin-induced fibrillization, ThT fluorescence | Potency, µM (highest dose often 57.4 µM), actives largely listed as inhibitors | 270,000 compounds, 2.1% hits | AID 1460; note: nearly all actives have a fitted effect of over 55% in size
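Heparin-induced (20 uM) aggregation of recombinant human K18 P301L tau, 15 uM unlabeled with 0.24 uM labeled, pH 7 acetate buffer, 6 hr at 37 C with compound. Fibrils quantified by 30 uM ThT fluorescence after 1 hr ambient incubation.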
A number is an active result; . = inactive; ? = inconclusive; / = no result shown; ! = not active in a repeat; [ ] = another dose, or the depositor's remark. Unless noted, calls come from the whole dose curve; as a rule, active = well fitted curve in the direction sought with a large enough effect; inconclusive = small, poorly fitted or top-dose-only effect, or another doubt; inactive = no such curve, though single readings can be large; an effect the other way counts as inactive or inconclusive.

SMILES	Tau fibril FP	Coupling enz	Tau fluor cs	Sfp PPTase inh	Tau ThT inhib
C(=N\Nc1ccccc1)/c1nc2ccccc2s1	?	.	12.6µM[quencher]	.	?
ON/C=N/C(=S)Nc1ncc(C(F)(F)F)cc1Cl	.	.	.	.	.
COc1ccc(Cl)cc1NC(=O)C(C)n1nnc2sc3c(c2c1=O)CCCC3 (stereo not drawn)	.	/	.	/	?
Cc1cccc(C)c1NC(=O)Nc1cccs1	.	.	.	56µM	?
CC(C)(C)c1ccc(S(=O)(=O)NCc2nc3cccnc3n2Cc2ccccc2Cl)cc1	.	/	.	/	.
CC1=Nc2ccccc2/C1=C/c1sc(=N)n(-c2nccs2)c1O	?	.	11µM[quencher]	.	5µM
CCC(=O)NCCC(c1ccco1)c1ccccc1OC (stereo not drawn)	.	.	.	11.2µM	.
Cc1ccccc1-c1nc(CN2CCC(C(=O)NCc3ccccc3Cl)CC2)c(C)o1	.	/	.	/	.
CC(C)CNc1cc(NC2CCCCC2)c2c3c(onc13)-c1ccccc1C2=O	.	/	?	/	?
COc1ccc(Cl)cc1NS(=O)(=O)c1c(C)[nH]c(=O)[nH]c1=O	?	.	?	.	28µM
CCOc1ccc(NC(=S)NC(=O)c2ccco2)cc1	.	.	.	56µM	?
O=[N+]([O-])c1ccc(O)c(C=Nc2cccc3ccccc23)c1	/	.	/	.	/
Cc1ccc(C(=O)NNC(=S)Nc2cccc(Cl)c2Cl)cc1[N+](=O)[O-]	.	.	?	.	25.1µM
CCN(CC)S(=O)(=O)c1ccc2c(c1)N(CC(=O)N(C)Cc1ccccc1)C(=O)CO2	.	/	.	/	.
CCc1cc2c3c(c1)C(C)CC(C)(C)N3C(=O)/C2=C1\SC(=O)NC1=O (stereo not drawn)	.	.	?	.	14µM
COc1ccc(NC(=O)c2c(NC(=O)C(F)(F)F)sc3c2CCCCC3)cc1	.	/	?	/	16µM
Cc1cccc(NC(=O)c2sc3nc4c(cc3c2N)CN(Cc2ccccc2)CC4)c1	.	/	.	/	.
CC(/C=N\Nc1nnc2c(n1)[nH]c1c(C)cccc12)=C\c1ccco1	.	.	?	.	1.4µM
NC1=NC(c2cccc(Cl)c2)n2c(nc3ccccc32)N1 (stereo not drawn)	.	/	.	/	.
C/C(CC(=O)Nc1cc(Cl)ccc1Cl)=N\NC(N)=S	.	.	.	35µM	.
O=C(NCc1ccc(Cl)cc1)C1CCCN(C(=O)c2cnn(-c3ccc(F)cc3)c2-n2cccc2)C1 (stereo not drawn)	.	/	.	/	.
N#Cc1c(N)sc2c1CCCCCC2	.	.	?	39.8µM	?
COc1ccc(-c2[nH]c(-c3ccc(OC)c(OC)c3)nc2SCC(=O)Nc2ccccc2)cc1	.	/	6.31µM[quencher]	/	.
COc1nc(N/N=C/c2ccc(-c3ccccc3[N+](=O)[O-])o2)nc(N2CCOCC2)n1	.	.	.	14.1µM	.
O=C(c1c2c(nc3ccccc13)C(=O)N(C1CCCCC1)C2)N1CCN(c2ccc(F)cc2)CC1	.	/	.	/	.
SMILES	Tau fibril FP	Coupling enz	Tau fluor cs	Sfp PPTase inh	Tau ThT inhib
COc1cc(CNc2ccccc2SC)ccc1O	.	.	?	79µM	?
CCCCc1nc2c(c3c1C[C@H](C)OC3)CN(C(=O)NCCCC(=O)OCC)CC2	.[11.6 µM]	.	.[11.6 µM]	.	.[11.5 µM]
COc1ccc(-c2nc(C#N)c(NCCc3ccccc3)o2)cc1OC	?	.	16µM[quencher]	.	?
COc1ccc(/C(O)=C2/C(=O)C(=O)N(Cc3ccco3)C2c2cccs2)cc1 (stereo not drawn)	?	.	.	10µM	?
O=c1c(CCc2ccccc2)nc2cnc(N3CCOCC3)nc2n1-c1ccccc1	/	.	/	.	/
NC(C(=O)O)C(O)c1ccc(O)c(O)c1 (stereo not drawn)	/	/	/	44.7µM	/
Cc1cc(C)c(-c2cc([C@H](C)O/N=C\[C@@H](C)[C@H](OCc3ccccc3)C(C)C)on2)c(C)c1	.[11.6 µM]	.	.[11.6 µM]	.	.[11.5 µM]
Cc1ccc(-n2ncc3c(NC4CCCCC4)ncnc32)cc1	.	/	.	/	.
O=C(NCc1cccs1)c1nn(-c2ccccc2F)nc1CO	.	/	.	/	.
COc1cccc(C(=O)Nc2cccc(C(=O)OCc3cc(=O)n4nc(C5CC5)sc4n3)c2)c1	.	/	.	/	?
COc1cccc(C(=O)c2cn(CC(=O)NCCc3ccccc3)c3nc(C)ccc3c2=O)c1	.	/	.	/	.
Cc1cc(C)c(NC(=O)Cn2ccn(-c3cccc(Cl)c3)c(=O)c2=O)c(C)c1	.	/	.	/	.
COc1cccc(C(C2=C(O)CC(C)(C)CC2=O)C2C(=O)CC(C)(C)CC2=O)c1 (stereo not drawn)	.	.	.	.	?
Oc1c(I)cc(I)c2cccnc12	.	.	.	50µM!	.
COc1cc([N+](=O)[O-])cc(/C=N/NC(=O)c2ccc(NC(=O)c3ccc(C)cc3)cc2)c1O	.	.	?	.	2µM
O=C(NCc1ccco1)c1cccnc1-c1nc2ccccc2s1	?	.	.	22µM	?
Cc1ccc(-c2nc(CN3CCCCC3)cc(CN3CCCCC3)c2O)cc1	.	.	.	39.8µM	.
C[C@]12C[C@H](O)C3[C@@H](CCC4=CC(=O)CC[C@@]43C)[C@@H]1CC[C@@H]2C(=O)CO (stereo partly drawn)	.	/	?	/	.
C=CCc1c(C)[nH]c2c(OC)cccc2c1=S	.	.	.	13µM	.
COC(=O)c1c(SCC(=O)Nc2cccc(C(F)(F)F)c2)[nH]c2ccccc2c1=O	.	/	16µM[quencher]	/	14µM
CCN(CC)S(=O)(=O)c1cc([N+](=O)[O-])ccc1NNC(=O)Nc1ccc(F)cc1	.	.	?	45µM	.
O=C(CNCC1CCCCC1)Nc1ccc(N2CCCCC2)cc1	.	.	.	?	.
Cc1ccc(OCCn2cc(C=O)c3ccccc32)cc1	/	.	/	.	/
CC(=O)c1c(C)c(C)c2n1CCn1c(C)ccc1-2	.	.	?	.	16µM
Cc1ccc(C(=O)COC(=O)c2ccc3c(c2)C(=O)N(c2cccc4ncccc24)C3=O)cc1	.	.	.	79µM	?
SMILES	Tau fibril FP	Coupling enz	Tau fluor cs	Sfp PPTase inh	Tau ThT inhib
CC1(C)Cc2[nH]c(=S)c(C#N)cc2CO1	.	.	.	10µM	.
COC(=O)c1cnn(C(=O)c2ccccc2Br)c1N	.	-37	.	.	.
C=C(C(C)=O)C(O)c1ccccc1 (stereo not drawn)	.	.	.	.	.
CC(=O)Oc1ccc(N2C(=O)C3C(C2=O)C(C(=O)c2ccc(Cl)cc2)N2CCCC32)cc1 (stereo not drawn)	?	.	.	.	35.5µM
CCCOC(=O)c1ccc(Oc2cn[nH]c2-c2ccc(O)cc2O)cc1	?	.	5µM[quencher]	.	?
Cl/C(=C\n1cncn1)c1ccc(Cl)cc1Cl	.	.	.	.	?
COc1ccc(OC)c2c1C(=O)c1ccccc1C2=O	?	.	.	39.8µM	35.5µM
CC(=O)Nc1ccc(NC(=O)c2cc(-c3cc(C)cc(C)c3O)n[nH]2)cc1	/	.	/	.	/
N#Cc1nc(-c2cccc3ccccc23)oc1NCC1CCCO1 (stereo not drawn)	?	.	16µM[quencher]	?	?
CCOc1ccc(NC(=O)CNS(=O)(=O)c2ccc(Br)s2)cc1	.	/	.	/	.
